# SW480 rerep: inducers of DNA re-replication in SW480 colon cancer cells. SW480 DNA re-replication, Hoechst DNA content imaging, 48 h. AID 624297. Potency, µM (titrated, usually from 46.1 µM), without a hit: top-dose re-replication activation, most hits filed as activators. 340,000 compounds, 1.8% hits; note: potency is the fitted concentration of half-maximal effect; % of control where 0% means no effect; nearly all actives have a fitted effect of over 55% in size
#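 250 cells/well; 23 nL cpd via pin tool; 48 hr, 37 C, 5% CO2; Hoechst 40 min; imager read of total nuclear intensity, ex 405/em 500-530 nm.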
# Giardia killer: kills Giardia lamblia | 340,000 compounds, 0.15% hits | activity change, % at 7.66 µM, hits read low | AID 540267 | Giardia lamblia trophozoite viability; in the data active = activity change below about -80%; inconclusive = between about -30% and that limit;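 note: parasites exposed to compound for two days anaerobically before the ATP read; % is set by controls: 0 for no effect and ±100 for the full control effect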
#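 ATP-content bioluminescence gauges trophozoite survival. Cells (100/well) receive compound and incubate anaerobically for 48 hrs at 37 deg C; detection reagent follows for 15-30 min at room temperature.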
# MCF10A rereplic: DNA re-replication induction in MCF 10a cells; MCF 10A DNA re-replication, Hoechst nuclear intensity, 48 h; Potency, µM (titrated, usually from 46.1 µM), for the others: top-dose activity, positive = re-replication, hits mostly activators; 350,000 compounds, 2.9% hits; AID 624296; note: potency is the fitted concentration of half-maximal effect; % of control where 0% means no effect; nearly all actives have a fitted effect of over 50% in size
# BCR signal inh: blocks chronic active B-cell receptor signaling | ABC-DLBCL IkBa-CBG/CBR reporter, luminescence ratio, 4 h | Potency, µM (top dose mostly 46.1 µM), for the others: at the top dose activity change, negative = inhibition, hits mostly inhibitors | 340,000 compounds, 0.05% hits | AID 493014; active = well fitted inhibition curve with a large enough effect in the signal ratio, with a control signal flat, not every such curve was filed as active; inconclusive = small, poorly fitted or top-dose-only effect, or effect the other way, or a change in a side signal; the % refers to the signal ratio;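 note: potency is the fitted concentration of half-maximal effect; plate controls were basal doxycycline-induced cells for no effect and cells given 10 µM MG132 for full effect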
#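 TMD8 ABC-DLBCL cells carrying doxycycline-inducible green luciferase fused to IkappaBalpha plus unfused red luciferase were exposed to compounds (up to 46 uM) for 4 hrs at 37C. Activity came from the overlap-corrected green/red luminescence ratio.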
# RORg inh: ROR gamma (mouse) transcription inhibition; AID 2551; Potency, µM (doses to about 53.6 µM), for the others: top-dose activity change, negative = inhibition, actives largely listed as inhibitors; Drosophila S2 Gal4-RORgamma UAS-luciferase reporter, 20 h; 310,000 compounds, 5.4% hits; P51450; note: potency is the fitted concentration of half-maximal effect; % is set by controls: 0 for no effect and ±100 for the full control effect; nearly all actives have a fitted effect of over 60% in size
# Target sequence (P51450 whole entry, looked up, the tested form may be a part): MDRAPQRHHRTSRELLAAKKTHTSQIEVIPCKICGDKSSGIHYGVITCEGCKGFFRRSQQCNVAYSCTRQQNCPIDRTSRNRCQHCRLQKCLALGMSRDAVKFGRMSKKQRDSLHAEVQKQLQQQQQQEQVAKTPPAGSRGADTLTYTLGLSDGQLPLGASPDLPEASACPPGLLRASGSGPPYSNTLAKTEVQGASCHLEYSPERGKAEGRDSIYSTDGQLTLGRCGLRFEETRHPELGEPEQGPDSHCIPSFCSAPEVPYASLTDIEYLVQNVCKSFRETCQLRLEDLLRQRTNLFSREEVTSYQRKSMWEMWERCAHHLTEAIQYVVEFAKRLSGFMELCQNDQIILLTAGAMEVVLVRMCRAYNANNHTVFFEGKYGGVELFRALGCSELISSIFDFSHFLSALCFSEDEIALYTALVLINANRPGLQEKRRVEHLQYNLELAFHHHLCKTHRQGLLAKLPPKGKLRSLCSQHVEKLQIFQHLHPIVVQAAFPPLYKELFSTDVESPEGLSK
#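 Compounds are pin-transferred onto Drosophila Schneider cells expressing a copper-inducible Gal4–ROR gamma transactivation domain fusion. After 1 hr, copper sulfate is added to 700 uM final; luciferase is read 20 hr later.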
# VP16 counter: Gal4-VP16 reporter inhibition counter-screen | Potency, µM (highest dose often 53.6 µM), inactives show at the highest dose activity, negative = inhibition, hits mostly inhibitors | Drosophila S2 Gal4-VP16 UAS-luciferase, luminescence, 20 h | 310,000 compounds, 3.5% hits | AID 2546;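 note: Gal4-VP16 expression switched on by copper sulfate through the metallothionein promoter; potency is the fitted concentration of half-maximal effect; % is set by controls: 0 for no effect and ±100 for the full control effect; nearly all actives have a fitted effect of over 50% in size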
# Numbers without * were called inactive; ? = inconclusive; nt = not tested or not shown; [ ] = another dose, or the depositor's remark. Most compounds without a hit are left out; they make up all but 8.3% or so of the library. Unless noted, calls come from the whole dose curve; as a rule, active = well fitted curve in the direction sought with a large enough effect; inconclusive = small, poorly fitted or top-dose-only effect, or another doubt; inactive = no such curve, though single readings can be large; an effect the other way counts as inactive or inconclusive.
SMILES,SW480 rerep,Giardia killer,MCF10A rereplic,BCR signal inh,RORg inh,VP16 counter
N#C/C(=C(/O)c1ccc(Br)s1)c1nc2ccccc2[nH]1,7.3µM*,-9,2.9µM*,?,1µM*,0%
CCOC(=O)/C(C)=C1\NC(C)(C)Cc2ccccc21,-699%,-7,7%,0%,-14%,-5%
O=C(OCn1ncc(Cl)c(Cl)c1=O)c1ccc(F)cc1,nt,nt,nt,?,?,6.3µM*
Cc1ccc(N(C)S(=O)(=O)c2cccc(C(=O)N(C)Cc3cnn(-c4ccccc4)c3)c2)cc1,?,-9,21µM*,5%,nt,nt
COc1ccc(CCNC(=O)c2cc(C(=O)c3cc(Cl)ccc3O)cn(CCc3ccc(OC)cc3)c2=O)cc1,?,-11,-51%,1%,?,-7%
CCCN1CCC(=O)N(C(CSc2ccc(Br)cc2)CC(C)C)CC1 (centres undefined),nt,9,nt,nt,-2%,-8%
CC(=O)C1=C(C)NC(SCC(=O)c2ccc(F)cc2)=C(C#N)C1CC(C)C (centres undefined),?,8,18µM*,?,5.6µM*,7.1µM*
Cc1cccc[n+]1CC(=O)/C=C1\N(C)c2ccccc2C1(C)C,-4%,8,?,0%,?,6.3µM*
CCN(CC)S(=O)(=O)c1cccc(C(=O)N/N=C(\C)c2cccs2)c1,-19%[1.84 µM],-19,-28%,5%,3.5µM*,?
CC1CCCC(NC(=O)CCCn2c(=S)[nH]c3ccccc3c2=O)C1C (centres undefined),-7%,15,0%,-7%,10µM*,-10%[10 µM]
Cn1c(NCc2ccccc2Cl)nc2ccccc21,-6%,22,-3%,nt,nt,nt
O=[N+]([O-])c1cccc(-c2ccc(/C=N/NC(=S)Nc3ccccc3)o2)c1,13%,-14,22%,?,0.089µM*,2.5µM*
CC1CC=CC2C1C(=O)N(Cc1ccccc1)C2c1ccc2ccccc2c1Br (centres undefined),nt,10,nt,nt,?,22µM*
CC1(C)CC2CC(C)(CN2S(=O)(=O)c2ccc(C(=O)Nc3cc(S(=O)(=O)N4CCOCC4)ccc3Cl)cc2)C1 (centres undefined),-8%,-13,?,5%,?,-10%
C[C@@](N)(C(=O)O)c1ccc(C(=O)O)cc1,nt,nt,nt,nt,32%,4%
FC(F)(F)c1ccc(Cl)c(-n2c(Cc3cccs3)n[nH]c2=S)c1,-14%,3,-5%,-11%,?,5%
O=C(CC1CCCCC1)Nc1nc2ccccc2s1,-2%,-22,-5%,7%,-11%,1%
COc1cc(C(=O)NC(=S)Nc2ccccc2[N+](=O)[O-])cc(OC)c1OC,-15%,6,24%,?,5.6µM*,?
CNc1oc(/C=C/c2cccc(OC)c2)nc1C#N,18µM*,-19,21µM*,-4%,36%,-6%
COc1cc(C(=O)N/N=C/c2ccsc2C)cc(OC)c1OC,0.65µM*,9,?,?,13µM*,?
O=C(NNC(=O)c1ccc2ccccc2c1O)c1ccccc1Cl,12%,-8,14%,?,?,2%
O=C(CSc1nnc(-c2cccnc2)n1-c1ccccc1)Nc1ccccc1,4%,4,8%,-2%,-15%,13%
Cc1ccc(C(=O)NCc2ccccc2)cc1Br,-44%,8,-31%,6%,13%,-9%
CC1CCC2(CC1)NC(=O)N(CC(=O)N1c3ccccc3CC1C)C2=O (centres undefined),13%,13,?,-6%,nt,nt
COc1ccc2c(c1)nc(NCCCO)n2Cc1ccccc1,-14%,13,-6%,1%,-3%,0%
SMILES,SW480 rerep,Giardia killer,MCF10A rereplic,BCR signal inh,RORg inh,VP16 counter
Cc1cc(=O)[nH]c(Nc2ccccc2C)n1,1%,9,1%,?,-1%,-7%
Cc1ccc(-c2c(C#N)c(N)n3c(nc4ccccc43)c2C#N)cc1,18µM*,33,18µM*,?,?,?
NC(=O)c1cccc(N=Cc2cc(Cl)cc(Cl)c2O)c1,23%,6,-5%,-1%,4%,8%[10 µM]
CCN(Cc1ccc(OC)c(COC)c1)CC1CCCN(CCc2cccc(F)c2)C1 (centres undefined),?,-3,3.7µM*,?,2%,-3%
Cc1ccc(C#CC[N+]2(CC#Cc3ccc(C)cc3)CCCCC2)cc1,-2%,-11,-5%,?,?,7.1µM*
CCN(Cc1nc2ccccc2c(=O)[nH]1)Cc1nc2ccsc2c(=O)[nH]1,?,-12,0%,?,0.45µM*,1µM*
Cn1cccc1/C=N/NC(=O)c1ccccn1,?,1,2%,?,-4%,1%
Cc1ccc(Cl)cc1N1CCN(S(=O)(=O)c2ccc3c(c2)NC(=O)C(C)C(=O)N3)CC1 (centres undefined),9%,33,18µM*,-16%,37%,?
COc1ccc(-c2nn(-c3ccccc3)cc2/C=N/O)cc1OC,?,-15,16µM*,?,1µM*,1.8µM*
CC(=O)c1sc(NC(=O)C2CCN(C(=O)c3ccc(F)cc3)CC2)nc1-c1ccccc1,16%,-6,?,?,nt,nt
Cc1ccc(C(=O)Nc2ccc3c(c2)OCCO3)c(Cl)c1,10%,-83*,-6%,-3%,7.9µM*,5µM*
C(#Cc1ccccc1)C[N+]1(CC#Cc2ccccc2)CCCCC1,-1%,-8,0%,5%,30%,6%
CCCn1c(NC(=O)c2cccc(S(=O)(=O)N3CCCC3)c2)nc2ccccc21,?,0,18µM*,?,2.8µM*,6.3µM*
CCCCC(=O)Nc1ccc(NC(=S)NC(=O)CC)cc1OC,1%,22,0%,-1%,13µM*,-1%
CCCCCC(=O)N1CCN(S(=O)(=O)c2ccc3c(c2)OCCO3)CC1,-2%,-8,12%,-2%,nt,nt
Brc1ccc(C=Nc2ccc(Nc3ccccc3)cc2)s1,nt,-12,?,9%,?,-7%
Cc1ccc(C2=NCCn3c2c2ccccc2[n+]3[O-])cc1,-3%,-90*,14%,4%,nt,nt
CC(C)(C)c1cc(-c2n[nH]c(=S)n2-c2ccc(Cl)cc2)n[nH]1,-6%[9.22 µM],18,-12%,3%,7.1µM*,-17%
Oc1csc(Cc2nc(-c3ccc(Br)cc3)cs2)n1,-130%,2,?,?,?,-4%
O=C(c1cccs1)N1CCN(c2ccccc2)CC1,-18%,-7,-2%,1%,-27%,?

# Screens from PubChem.
